± gives the standard deviation of the averaged measurements.

The experiment deals with mESC LDLR-Dup GFP reporter (SpCas9 MH-deletion repair). The experiment in a line: fraction of GFP+ cells relative to DMSO control (fold change); higher = more MH-deletion repair to in-frame LDLR (or more editing). The conditions noted are these: 2 µM; 7 days post-transfection.
Take `Cc1ccc(C(=O)OCc2ccc([C@@H](CN)C(=O)Nc3ccc4cnccc4c3)cc2)c(C)c1`: the “fraction of GFP+ cells” value was found to be 1.71 ± 0.5.

Consider `C[C@@H](N)[C@H]1CC[C@H](C(=O)Nc2ccncc2)CC1`, for which the “fraction of GFP+ cells” value turned out to be 1.31 ± 0.91.

Regarding `CN(C)CCNC(=O)c1cccn2c(=O)c3cc4ccccc4cc3nc12`, the “fraction of GFP+ cells” value was determined as 1.06 ± 0.28.

In the case of `CCc1ccc(/C=C2/SC(=S)NC2=O)cc1`, the “fraction of GFP+ cells” value was found to be 0.853 ± 0.25.
